Experimental data published in the supplement of paper PMC13380429.

Key:
[1] = system: Vero E6 infected with SARS-CoV-2; assay: morphology score (similarity to uninfected cells); higher = more like uninfected cells; conditions: 24 h
[2] = system: Vero E6 infected with SARS-CoV-2; assay: SARS-CoV-2 infection rate relative to infected DMSO; higher = more infection, active = 60 or less; conditions: 24 h

| Structure (SMILES) | morphology score [1] | SARS-CoV-2 infection rate [2] |
| --- | --- | --- |
| CC(=O)O[C@]1(C(C)=O)CC[C@H]2[C@@H]3CCC4=CC(=O)CC[C@]4(C)[C@H]3CC[C@@]21C [hydroxyprogesterone-acetate] (10 µM) | 0.0136 | 104% (inactive) |
| c1ccc([C@@H]2C[C@H]2NC2CCNCC2)cc1 (10 µM) | -0.09 | 114% (inactive) |
| N=C(N)NCc1cccc(I)c1 [iobenguane] (10 µM) | 0.132 | 100% (inactive) |
| COc1cc2c(Oc3ccc(NC(=O)C4(C(=O)Nc5ccc(F)cc5)CC4)cc3F)ccnc2cc1OCCCN1CCOCC1 [foretinib] (10 µM) | 0.152 | 106% (inactive) |
| CNC(=O)c1cnn(-c2nc(N)c3ncn([C@@H]4O[C@H](CO)[C@@H](O)[C@H]4O)c3n2)c1 [regadenoson] (10 µM) | -0.0309 | 111% (inactive) |
| NCCNc1ccc(NCCN)c2c1C(=O)c1ccncc1C2=O [pixantrone] (10 µM) | 0.328 | 71% (inactive) |
| CC1(C)Oc2ccc(C#N)cc2[C@H](N(Cc2ncc[nH]2)c2ccc(Cl)cc2)[C@H]1O (10 µM) | 0.455 | 81% (inactive) |
| O=C1NC(=O)c2cc(Nc3ccc(F)cc3)c(Nc3ccc(F)cc3)cc21 (10 µM) | 0.329 | 77.5% (inactive) |
| CN(C)CCOc1cc(-c2cn[nH]c2)ccc1NC(=O)C1COc2ccccc2O1 (stereo not drawn) (0.833333 µM) | 0.294 | 76.5% (inactive) |
| COc1ccc(C(=O)/C(Cc2cc(OC)c(OC)c(OC)c2)=C(\C(=O)O)c2ccc3c(c2)OCO3)cc1 (10 µM) | 0.489 | 69% (inactive) |
| Cc1cc(C)n(-c2cccc([C@H](CC(=O)O)CN3CC[C@@H](CCc4ccc5c(n4)NCCC5)C3)c2)n1 [integrin-antagonist-1] (10 µM) | -0.102 | 111% (inactive) |
| Cc1c(Cl)cccc1S(=O)(=O)Nc1nc(CC(=O)N2CCN(C)CC2)cs1 (10 µM) | -0.053 | 110% (inactive) |
| O=C1C(CC[S+]([O-])c2ccccc2)C(=O)N(c2ccccc2)N1c1ccccc1 (stereo not drawn) [sulfinpyrazone] (10 µM) | 0.0498 | 108% (inactive) |
| Cn1cccc1/C=C1\C(=O)NC(=O)c2ccccc21 (0.833333 µM) | 0.0943 | 100% (inactive) |
| Cc1n[nH]c2ccc(-c3cncc(OC[C@@H](N)Cc4ccccc4)c3)cc12 (10 µM) | 0.111 | 92.5% (inactive) |
| CO[C@@H]1[C@H](O)[C@@H](CO)O[C@H]1n1cnc2c(NC3CCCCC3)ncnc21 (10 µM) | -0.0183 | 108% (inactive) |
| Nc1ncnc2c1c(-c1cnc3[nH]ccc3c1)nn2C1CCCC1 (10 µM) | -0.0498 | 114% (inactive) |
| CC[C@@H](c1ccc(F)c(F)c1)n1c(C(=O)OC)c(-c2ccno2)[nH]c1=S (10 µM) | -0.0397 | 93.5% (inactive) |
| O=C(N[C@@H]1CC[C@@H](c2cccc(F)c2F)CN(CC(F)(F)F)C1=O)N1CCC(n2c(=O)[nH]c3ncccc32)CC1 [telcagepant] (10 µM) | 0.0561 | 102% (inactive) |
| c1cc2c(c(N3CCNCC3)c1)OCCO2 [eltoprazine] (10 µM) | 0.0367 | 94.5% (inactive) |
| CC1(C)CCC(C)(C)c2c1cc(C(=O)Nc1cc(F)c(C(=O)O)c(F)c1)c(O)c2Cl (10 µM) | -0.137 | 110% (inactive) |
| Oc1cc(O)c2cc(O)c(-c3cc(O)c(O)c(O)c3)[o+]c2c1 [delphinidin] (10 µM) | 0.115 | 98.5% (inactive) |

| Structure (SMILES) | morphology score [1] | SARS-CoV-2 infection rate [2] |
| --- | --- | --- |
| O=C1NC(=O)c2c1c1c3ccccc3n3c1c1c2c2ccccc2n1C1CCC3O1 (10 µM) | -0.0614 | 108% (inactive) |
| C[C@@H](O)[C@H]1C(=O)N2C(C(=O)O)=C(S[C@@H]3CN[C@H](C(=O)Nc4cccc(C(=O)O)c4)C3)[C@H](C)[C@H]12 [ertapenem] (10 µM) | 0.126 | 106% (inactive) |
| O=C(NCCN1CCC2(CC1)C(=O)NCN2c1cccc(F)c1)c1ccc(F)c(F)c1 (10 µM) | 0.259 | 75.5% (inactive) |
| CCCCNNC(=O)c1ccc(Br)cc1 (0.833333 µM) | -0.294 | 116% (inactive) |
| C[S+](C)CC[C@H](N)C(=O)O [cabagin] (10 µM) | 0.00749 | 109% (inactive) |
| c1cc(CN2CCCNCCNCCCNCC2)ccc1CN1CCCNCCNCCCNCC1 [plerixafor] (10 µM) | 0.0853 | 95.5% (inactive) |
| NC(=O)c1cccnc1 [nicotinamide] (10 µM) | 0.026 | 108% (inactive) |
| Cc1c(-c2cnccn2)ssc1=S [oltipraz] (10 µM) | -0.0383 | 109% (inactive) |
| COc1ccc(C(=O)c2ccccc2O)c(O)c1 [dioxybenzone] (0.833333 µM) | 0.165 | 88% (inactive) |
| COc1ccc2nc(NC(=O)Nc3ccccc3)sc2c1 [frentizole] (10 µM) | -0.0784 | 114% (inactive) |
| Cc1cc(O)c(C(C)C)cc1Cl [chlorothymol] (10 µM) | -0.0977 | 104% (inactive) |
| CC(C)(Sc1ccc(CCN(CCCCC2CCCCC2)C(=O)NC2CCCCC2)cc1)C(=O)O (10 µM) | 0.13 | 117% (inactive) |
| [I-].[K+] [potassium-iodide] (10 µM) | -0.0371 | 114% (inactive) |
| O=C(Nc1ccc(Cl)cc1)Nc1cccc(-c2cccc(N3CCCC3)n2)c1 (10 µM) | 0.00797 | 92.5% (inactive) |
| CCc1cccc(CC)c1NC(=O)c1nn(C)c2c1CCc1cnc(Nc3ccc(C(=O)NC4CCN(C)CC4)cc3OC(F)(F)F)nc1-2 (10 µM) | -0.0668 | 111% (inactive) |
| O=S(=O)(c1cccc2c(O)nccc12)N1CCCNCC1 [hydroxyfasudil] (10 µM) | 0.355 | 108% (inactive) |
| N#Cc1cc2c(OCC(O)CN3CCN(C(c4ccccc4)c4ccccc4)CC3)cccc2[nH]1 (stereo not drawn) (0.833333 µM) | 0.124 | 75% (inactive) |
| C[C@@H](CN1CC(=O)NC(=O)C1)N1CC(=O)NC(=O)C1 [dexrazoxane] (10 µM) | 0.0659 | 97% (inactive) |
| CN(C)C(=S)SC(=S)N(C)C [tetramethylthiuram-monosulfide] (10 µM) | -0.225 | 116% (inactive) |
| C[C@H]1CCC/C=C/[C@@H]2C[C@H](O)C[C@H]2[C@H](O)/C=C/C(=O)O1 [brefeldin-A] (0.833333 µM) | 0.0397 | 107% (inactive) |
| COc1cccc(-c2ccc(NC(=O)C3=C(C(=O)O)CCC3)c(F)c2)c1 (10 µM) | 0.159 | 94.5% (inactive) |
| CCCCC/C=C\C/C=C\C/C=C\C/C=C\CCCC(=O)Nc1ccc(O)cc1 (10 µM) | 0.0145 | 106% (inactive) |

| Structure (SMILES) | morphology score [1] | SARS-CoV-2 infection rate [2] |
| --- | --- | --- |
| COc1ccc(O)c(C(C)(C)C)c1.COc1ccc(O)cc1C(C)(C)C [butylated-hydroxyanisole] (10 µM) | -0.127 | 116% (inactive) |
| Cc1ccc(S(N)(=O)=O)cc1 [para-toluenesulfonamide] (10 µM) | -0.0434 | 106% (inactive) |
| O=C1NCN(c2ccccc2)C12CCN(CCCC(c1ccc(F)cc1)c1ccc(F)cc1)CC2 [fluspirilene] (10 µM) | 0.056 | 113% (inactive) |
| N=C(N)SCCc1c[nH]cn1 [imetit] (10 µM) | 0.1 | 106% (inactive) |
| COc1cc(N2CCC(N3CCN(C)CC3)CC2)ccc1Nc1ncnc(Nc2ccccc2S(=O)(=O)C(C)C)n1 (0.833333 µM) | -0.0307 | 71% (inactive) |
| Oc1cccc2cccnc12 [oxyquinoline] (10 µM) | 0.202 | 93.5% (inactive) |
| C=CCOc1ccccc1OCC(O)CNC(C)C (stereo not drawn) [oxprenolol] (10 µM) | -0.183 | 114% (inactive) |
| COC(=O)c1c(C)[nH]c(C)c1C(=O)c1ccccc1Cc1ccccc1 (10 µM) | -0.254 | 118% (inactive) |
| CC1=CC(=C(c2ccc(N)cc2)c2ccc(N)cc2)C=CC1=N [basic-fuchsin] (0.833333 µM) | 0.163 | 97.5% (inactive) |
| O=C(N[C@H](Cc1ccccc1)C(=O)O)c1sc2cc(F)ccc2c1Cl (10 µM) | 0.16 | 79.5% (inactive) |
| CCc1cccc2c3c([nH]c12)C(CC)(CC(=O)O)OCC3 (stereo not drawn) [etodolac] (10 µM) | -0.0116 | 115% (inactive) |
| NC(=O)c1ccc2[nH]ccc2c1 (10 µM) | 0.192 | 87.5% (inactive) |
| COc1ccc2[nH]cc(CCNC(C)=O)c2c1 [melatonin] (10 µM) | 0.0444 | 105% (inactive) |
| CCN(CC)CC#CCOC(=O)C(O)(c1ccccc1)C1CCCCC1 (stereo not drawn) [oxybutynin] (10 µM) | 0.299 | 98% (inactive) |
| C=C1/C(=C\C=C2/CCC[C@]3(C)[C@@H]([C@H](C)/C=C/[C@H](C)C(C)C)CC[C@@H]23)C[C@@H](O)C[C@@H]1O [doxercalciferol] (10 µM) | -0.0772 | 106% (inactive) |
| Cn1c2cc([S+](C)[O-])sc2c2cnn(Cc3cccc(N)c3)c(=O)c21 (stereo not drawn) (10 µM) | 0.0427 | 107% (inactive) |
| Cc1cnc(Nc2ccc(N3CCN(C)CC3)cc2)nc1Nc1cccc(S(=O)(=O)NC(C)(C)C)c1 (0.833333 µM) | 0.106 | 122% (inactive) |
| Nc1ncnc2c1ncn2[C@@H]1O[C@H](COP(=O)(O)OP(=O)(O)OP(=O)(O)O)[C@@H](O)[C@H]1O (10 µM) | -0.0072 | 99.5% (inactive) |
| Cc1ccc(=O)n(-c2ccccc2)c1 [pirfenidone] (10 µM) | 0.289 | 83% (inactive) |
| CCN(CC)Cc1ccc2cc(COC(=O)Nc3ccc(C(=O)NO)cc3)ccc2c1 [givinostat] (10 µM) | -0.215 | 112% (inactive) |
